Measurements as given in PubChem BioAssay (NCATS).
Records with an inconclusive call do not appear. The source made the active and inactive calls. Unless noted, calls follow the shape of the dose curve; as a rule, active = well fitted curve in the direction sought with a large enough effect; inconclusive = small, poorly fitted or top-dose-only effect, or another doubt; inactive = no such curve, though single readings can be large; an effect the other way counts as inactive or inconclusive.

Assays:
[1] = biological target: Cytochrome P450 3A4 (Homo sapiens) (UniProt P08684); test: qHTS Assay for Inhibitors and Substrates of Cytochrome P450 3A4 (AID 884); also: nearly all actives have a fitted effect of over 50% in size; also: potency is read from the fitted curve at half-maximal effect; as to activity change, negative = inhibition: % is scaled to controls: 0 for no effect and ±100 for the full control effect
How it was run: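 20 nM human CYP3A4 with 25 uM Luciferin-PPXE (at KM) in 200 mM KPO4, preincubated 10 min with compound; NADPH regeneration started a 60 min RT reaction. Luciferin detected by luminescence, normalized to 57 uM ketoconazole as full inhibition.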

[2] = Confirmation and Secondary Assay for Modulators of Hemoglobin Beta Chain Splicing at IVS2 654 locus (AID 910); also: % of control where 0% means no effect
How it was run: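 HeLa cells stably carrying EGFP interrupted by mutant beta-globin IVS2-654 intron (CMV-driven) were treated with compound for 2 days at 37C; corrected splicing was scored as total peak GFP intensity per well (488 nm excitation, 500-520 nm emission).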

[3] = Confirmation and Secondary Assay for Modulators of Hemoglobin Beta Chain Splicing at IVS2 705 locus (AID 930);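 also: HeLa cells stably expressing the EGFP-705 splicing reporter; GFP fluorescence per well restored by corrected splicing of the IVS2-705 intron in EGFP; % of control where 0% means no effect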
How it was run: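 Read-out: total peak GFP fluorescence per well (488 nm excitation, 500-520 nm emission) by laser-scanning cytometry. Cells: HeLa EGFP-705 splicing reporter, 2 days compound exposure in Optimem/2% FCS.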

[4] = qHTS Assay for Lipid Storage Modulators (AID 1519; calls by dose curve; also: potency is read from the fitted curve at half-maximal effect; as to activity change, negative = inhibition: % is scaled to controls: 0 for no effect and ±100 for the full control effect); details: Drosophila S3 cells, BODIPY lipid droplet/cell ratio, laser cytometry, cells loaded with oleic acid; for activity change, negative = inhibition: at 57.5 µM (top of the series)
How it was run: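 Cells seeded at 5,000 per well were treated with compounds over a concentration series and loaded with oleic acid (400 uM, as added). Lipid droplet fluorescence (488 nm excitation, 500-530 nm channel) was read by laser-scanning cytometry and normalized to 20 uM Triacsin C.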

[5] = biological target: Cytochrome P450 3A4 (Homo sapiens) (UniProt P08684); test: qHTS Assay for Activators of Cytochrome P450 3A4 (AID 885); also: nearly all actives have a fitted effect of over 65% in size
How it was run: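 Steps: enzyme/substrate mix dispensed; compound added, 10 min RT; NADPH regeneration solution added, 60 min RT; luciferin detection buffer stops reaction; 20 min later luminescence measured.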

[6] = biological target: Ubiquitin carboxyl-terminal hydrolase 1 (Homo sapiens) (UniProt O94782); test: Inhibitors of USP1/UAF1: Pilot qHTS (AID 504865);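 also: rhodamine fluorescence freed from ubiquitin-rhodamine substrate followed over time; top concentration of the series differs between compounds; % is scaled to controls: 0 for no effect and ±100 for the full control effect; nearly all actives have a fitted effect of over 35% in size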
How it was run: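 Enzyme-free wells gave the negative control, while test wells held 1nM USP1/UAF1 preincubated with compound for 15 min at room temperature. Ub-Rho at 150nM final started the reaction, and fluorescence at 480/540 nm was recorded kinetically.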

[7] = measured here: cell count channel max response
[8] = measured here: lipid channel max response

Ubiquitin carboxyl-terminal hydrolase 1 (Homo sapiens), sequence (O94782 whole entry, looked up): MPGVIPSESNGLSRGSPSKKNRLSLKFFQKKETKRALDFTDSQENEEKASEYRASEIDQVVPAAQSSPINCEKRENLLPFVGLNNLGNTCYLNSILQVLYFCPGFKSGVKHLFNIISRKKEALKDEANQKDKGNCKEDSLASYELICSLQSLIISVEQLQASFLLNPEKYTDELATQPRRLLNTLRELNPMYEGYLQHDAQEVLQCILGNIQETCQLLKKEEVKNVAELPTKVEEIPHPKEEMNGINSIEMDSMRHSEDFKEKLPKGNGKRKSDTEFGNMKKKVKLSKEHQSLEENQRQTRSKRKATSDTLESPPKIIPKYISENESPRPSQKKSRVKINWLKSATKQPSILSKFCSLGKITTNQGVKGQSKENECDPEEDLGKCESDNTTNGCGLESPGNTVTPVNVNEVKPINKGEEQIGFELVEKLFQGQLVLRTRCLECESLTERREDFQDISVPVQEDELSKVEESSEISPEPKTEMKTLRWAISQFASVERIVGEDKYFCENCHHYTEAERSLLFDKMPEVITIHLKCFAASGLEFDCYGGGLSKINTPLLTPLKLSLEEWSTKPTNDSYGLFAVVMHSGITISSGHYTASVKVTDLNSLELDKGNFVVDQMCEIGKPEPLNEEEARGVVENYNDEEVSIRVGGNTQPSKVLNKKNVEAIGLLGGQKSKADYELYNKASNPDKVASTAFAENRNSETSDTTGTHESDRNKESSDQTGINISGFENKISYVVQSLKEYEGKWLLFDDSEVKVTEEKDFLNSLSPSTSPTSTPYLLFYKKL
Cytochrome P450 3A4 (Homo sapiens), sequence (P08684 whole entry, looked up): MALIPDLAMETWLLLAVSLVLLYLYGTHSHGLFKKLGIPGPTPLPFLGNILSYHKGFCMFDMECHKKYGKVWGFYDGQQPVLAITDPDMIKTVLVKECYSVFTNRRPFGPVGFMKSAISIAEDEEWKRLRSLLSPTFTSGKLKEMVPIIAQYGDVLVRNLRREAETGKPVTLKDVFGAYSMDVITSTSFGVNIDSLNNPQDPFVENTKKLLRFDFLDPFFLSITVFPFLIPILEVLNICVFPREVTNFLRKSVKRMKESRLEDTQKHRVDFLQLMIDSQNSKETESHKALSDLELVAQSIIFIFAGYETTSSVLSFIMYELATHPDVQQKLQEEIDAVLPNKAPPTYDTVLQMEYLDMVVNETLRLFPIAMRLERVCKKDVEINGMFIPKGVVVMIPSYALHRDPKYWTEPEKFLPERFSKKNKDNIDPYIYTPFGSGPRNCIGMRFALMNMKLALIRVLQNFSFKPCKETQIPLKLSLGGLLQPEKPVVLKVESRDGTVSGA

Compound | Potency [1] | Potency [2] | Potency [3] | activity change, negative = inhibition [4] | max response [4, 7] | max response [4, 8] | Potency [5] | Potency [6] | Potency [4]
O=C(NC(=O)c1ccccc1Cl)Nc1ccc(OC(F)(F)F)cc1 | inactive | inactive | inactive | 8.39% (inactive) | 0.34% | 9.8% |  |  | 
CC1(C)C(O)CC(O)[C@]2(C)C1CC(O)[C@]1(C)C2CC[C@@]2(C)C(c3ccoc3)OC(=O)C3O[C@]312 (some centres not stated) | 12.6 µM (active) |  |  | 0.703% (inactive) | 12.6% | 16.1% | inactive |  | 
COC1C(O)C(C)O[C@H](OC2CC[C@@]3(C=O)C4CC[C@]5(C)C(C6=CC(=O)OC6)CC[C@@]5(O)C4CC[C@@H]3C2)C1O (some centres not stated) |  |  | inactive | 3.31% (inactive) | 21.5% | 24.5% |  | inactive | 
C=C1C2CC[C@@]3(C)C(c4ccoc4)OC(=O)C[C@@]13OC1CC(=O)C(C)(C)C(C(OC(C)=O)C(=O)OC)[C@@]12C (some centres not stated) | 1 µM (active) | inactive | inactive | 1.36% (inactive) | 4.29% | 7.56% | inactive |  | 
CC(=O)OC1C[C@@]2(C)C(c3ccoc3)C[C@H]3O[C@@]32[C@@]2(C)C(=O)C(O)=C3C(C)(C)C(=O)C=C[C@]3(C)C12 (some centres not stated) | 0.398 µM (active) | inactive | inactive |  | -2.69% | -67.6% | inactive |  | 15.8 µM (active)
CNC(C)[C@H](O)c1ccccc1 (some centres not stated) |  | inactive | inactive | 9.2% (inactive) | 21.5% | 37.3% |  | inactive | 
C/C=C(/C)C(=O)OC1CC[C@]2(C)C3CCC4[C@]5(O)CC(O)[C@]6(O)C(CN7CC(C)CCC7[C@]6(C)O)[C@]5(O)C[C@@]42O[C@]13O (some centres not stated) |  |  | inactive | 5.46% (inactive) | 6.5% | 12.3% |  | inactive | 
COC1=CC2C3Cc4ccc(OC)c(O)c4[C@]2(CCN3C)CC1=O (some centres not stated) |  |  | inactive | 4.04% (inactive) | -5.63% | 0.618% |  | inactive | 
CC(C)(O)C1C2OC(=O)C1[C@]1(O)CC3O[C@@]34C(=O)OC2[C@@]14C (some centres not stated) |  |  | inactive | 4.81% (inactive) | 5.32% | 12.9% |  | inactive | 
CC(C)c1ccc2c(c1O)CCC1C3=C(CC[C@]21C)C(=O)OC3 (some centres not stated) | 15.8 µM (active) | inactive |  | 1.46% (inactive) | -9.02% | -0.042% | inactive |  | 
